Source: PubChem BioAssay (NCATS)
Results filed as inconclusive are left out. A number with no mark means an inactive call. Active and inactive are the calls of the source. Calls follow the shape of the dose curve; as a rule, active = well fitted cell-killing curve with a large enough effect; inconclusive = small, poorly fitted or top-dose-only effect, or effect the other way; inactive = no such curve, though single readings can be large or run the other way.

Experiment: Quantitative High-Throughput drug screen in 47 multiple myeloma cell lines against the NCATS MIPE library collection: EJM_DSMZ cell viability assay (AID 1918926; also: nearly all actives have a fitted effect of over 30% in size)
Settings: EJM myeloma cell viability, CellTiter-Glo ATP, 48 h; series mostly up to 45.8 µM; viability, % of control: at the top concentration
Excerpt: PI: Beverly A. Mock Ph.D.
Laboratory of Cancer Biology and Genetics,
Center for Cancer Research, National Cancer Institute,
National Institute of Health, Bethesda, Maryland
Drug resistance and disease progression are common in multiple myeloma (MM) patients, underscoring the need for new therapeutic combinations. […] We hypothesized that effective combinations would reduce MYC expression and enhance p16 activity. […] These preclinical data identify potentially useful drug combinations for evaluation in drug-resistant MM and reveal potential mechanisms of combined drug sensitivity.
Described herein is the primary MIPE qHTS used to cherrypick compounds. Validated compounds were then further tested for potential synergistic activiy.
[1] Peat TJ, Gaikwad SM, Dubois W, Gyabaah-Kessie N, Zhang S, Gorjifard S, Phyo Z, Andres M, Hughitt VK, Simpson RM, Miller MA, Girvin AT, Taylor A, Williams D, D'Antonio N, Zhang Y, Rajagopalan A, Flietner E, Wilson K, Zhang X, Shinn P, Klumpp-Thomas C, McKnight C, Itkin Z, Chen L, Kazandijian D, Zhang J, Michalowski AM, Simmons JK, Keats J, Thomas CJ, Mock BA. Drug combinations identified by high-throughput screening promote cell cycle transition and upregulate Smad pathways in myeloma. Cancer Lett. 2023 Aug 1;568:216284. doi: 10.1016/j.canlet.2023.216284. Epub 2023 Jun 24. PMID: 37356470; PMCID: PMC10408729.
SEQUENCE No. (e.g., 1, 2, 3, etc.); […] (e.g., Cells, Incubation, Reagent, etc.); VALUE and DESCRIPTION.
1; Cells; 5 uL; white, solid bottom 1536-well Greiner assay plate.
2; Compounds; 23 nL; Kalypsis pin tool (Wako USA) equipped with a 1536-well pin head to transfer to the assay plates.
3; Incubation; 48 hours; 37C incubation.
4; Reagent;5uL; CellTiter Glo (Promega).
5; Detector; 425V; Luminescence; Viewlux PerkinElmer.
NOTES (numbers refer to Sequence numbers above)
1. The cell-based screening methods employed in this study were like those previously published. Briefly, the corresponding myeloma cell lines were screened in 1,536-well plates with 500 cells, 5-uL per well for inhibition of cell viability (assessed by measuring ATP levels with CellTiterGlo).
2. NCATS MIPE 4.0 library of approved and investigational drugs were added using the Kalypsis pin tool. Wells treated with DMSO only for 100% viability and media only wells for 0% viability were used as controls.
3. The assay plates were covered and incubated for 48 hours in a 37C, 5% CO2 incubator with controlled humidity.
4. After 48 hours, CellTilter-GloTM luminescent substrate mix (Promega) reagent was added to the assay plate and plates we incubated for 5 min at room temperature.
5. Signal was measured as median relative luminescence units on a ViewLux (PerkinElmer) multiplate reader.
[1] Heske CM, Davis MI, Baumgart JT, Wilson K, Gormally MV, Chen L, Zhang X, Ceribelli M, Duveau DY, Guha R, Ferrer M, Arnaldez FI, Ji J, Tran HL, Zhang Y, Mendoza A, Helman LJ, Thomas CJ. Matrix Screen Identifies Synergistic Combination of PARP Inhibitors and Nicotinamide Phosphoribosyltransferase (NAMPT) Inhibitors in Ewing Sarcoma. Clin Cancer Res. 2017 Dec 1;23(23):7301-7311. doi: 10.1158/1078-0432.CCR-17-1121. Epub 2017 Sep 12. PMID: 28899971; PMCID: PMC6636827.
Potency is read from the fitted curve at half-maximal effect.

Row | Structure (SMILES) | Potency | viability, % of control
1 | O=C(C=Cc1cccc(S(=O)(=O)Nc2ccccc2)c1)NO | 6.05 µM (active) | –
2 | N#CCNC(=O)c1ccc(-c2ccnc(Nc3ccc(N4CCOCC4)cc3)n2)cc1 | 11.8 µM (active) | –
3 | CC(C)(O)CCc1ccc(OCc2cc(-c3cccc(OC(F)F)c3)c3ncccc3c2)cc1 | – | 104%
4 | CC(C)c1ccc(Cn2ccc3c4c(N)nc(NC5CC5)nc4ccc32)cc1 | 14.8 µM (active) | –
5 | CC(C)(C)c1cc(C(C)(C)C)c(NC(=O)c2c[nH]c3ccccc3c2=O)cc1O | – | 102%
6 | CNC(=O)c1ccc(N2C(=S)N(c3cnc(C#N)c(C(F)(F)F)c3)C(=O)C23CCC3)cc1F | 0.166 µM (active) | –
7 | O=C(Nc1cn[nH]c1-c1nc2ccc(CN3CCOCC3)cc2[nH]1)NC1CC1 | 1.87 µM (active) | –
8 | COc1cc(C(=O)NS(=O)(=O)c2ccccc2C)ccc1Cc1cn(C)c2ccc(NC(=O)OC3CCCC3)cc12 | 16.6 µM (active) | –
9 | CNC(=O)c1ccccc1Nc1nc(Nc2ccc(N3CCOCC3)cc2OC)ncc1Cl | 13.2 µM (active) | –
10 | Cn1cc(-c2[nH]c3cc(NC(=O)[C@H](N)C4CCCCC4)cc4c3c2C=NNC4=O)cn1 | 0.526 µM (active) | –
11 | O=C(NCCCNc1nc(Nc2cccc(NC(=O)N3CCCC3)c2)ncc1I)c1cccs1 | 14.8 µM (active) | –
12 | O=C(c1cncc(Br)c1)N1CCC(N2CCCC2)CC1 | – | 112%
13 | Cc1cn(-c2cc(NC(=O)c3ccc(C)c(Nc4nccc(-c5cccnc5)n4)c3)cc(C(F)(F)F)c2)cn1 | 18.7 µM (active) | –
14 | NCC(=O)Nc1ccc(-n2nc(C(F)(F)F)cc2-c2ccc3c(ccc4ccccc43)c2)cc1 | 23.5 µM (active) | –
15 | c1ccc2c(CCNc3ccc(Nc4ccncc4)cc3)c[nH]c2c1 | 14.8 µM (active) | –
16 | COc1ccc(CC2SC(=O)NC2=O)cc1C(=O)NCc1ccc(C(F)(F)F)cc1 (stereo not given) | – | 128%
17 | CNC(=O)c1cc(Oc2ccc(NC(=O)Nc3cc(C(C)(C)C)nn3-c3ccc4ncccc4c3)c(F)c2)ccn1 | 6.62 µM (active) | –
18 | CCCCc1nc2cc(C=CC(=O)NO)ccc2n1CCN(CC)CC | 1.32 µM (active) | –
19 | C#Cc1cccc(Nc2ncnc3cc(OC)c(OCCCCCCC(=O)NO)cc23)c1 | 0.469 µM (active) | –
20 | CC(NCc1ccc2c(c1)nc(NC(=O)c1ccc(-c3cn[nH]c3)s1)n2CC(C)(C)O)C(C)(C)C (stereo not given) | 0.372 µM (active) | –

Row | Structure (SMILES) | Potency | viability, % of control
21 | C=CC(=O)Nc1cccc(Oc2nc(Nc3ccc(N4CCN(C)CC4)cc3)ncc2Cl)c1 | 23.5 µM (active) | –
22 | O=C(C=Cc1cccnc1)NCCCCC1CCN(C(=O)c2ccccc2)CC1 | – | 90.5%
23 | COCCOc1ccc2c(c1)ncn2-c1ccc2cccc(N3CCC(N)CC3)c2n1 | 5.9 µM (active) | –
24 | COc1cc2c(Oc3ccc(NC(=O)C4(C(=O)Nc5ccc(F)cc5)CC4)cc3F)ccnc2cc1OCCCN1CCOCC1 | 18.7 µM (active) | –
25 | CN1CCN(c2ccc3nc(-c4c(N)c5c(F)cccc5[nH]c4=O)[nH]c3c2)CC1 | 18.7 µM (active) | –
26 | Nc1ccc(C(=O)c2cc3c(ccc4ccccc43)[nH]2)cc1 | 4.18 µM (active) | –
27 | COc1cc(-c2nn(C3CCC(N4CCN(C(C)=O)CC4)CC3)c3ncnc(N)c23)ccc1NC(=O)c1cc2ccccc2n1C (stereo not given) | 20.9 µM (active) | –
28 | CCN(CC)CCNC(=O)c1ccc2nc(-c3ccccc3)c(-c3ccc(CN4CCC(n5c(=O)[nH]c6ccccc65)CC4)cc3)nc2c1 | 18.7 µM (active) | –
29 | COC(=O)c1ccc2c(C(=Nc3ccc(N(C)C(=O)CN4CCN(C)CC4)cc3)c3ccccc3)c(O)[nH]c2c1 | 3.72 µM (active) | –
30 | CC(=O)SC[C@@H](C)C(=O)N1CCC[C@H]1C(=O)N[C@@H](Cc1ccccc1)C(=O)O | – | 115%
31 | COc1ccc(C=Cc2cc(OC)c(OC)c(OC)c2)cc1O | – | 38.9%
32 | Clc1cccc(-c2nnnn2Cc2cccnc2)c1Cl | – | 83.3%
33 | CCCCCN(CCC12CC3CC(CC(C3)C1)C2)C(=O)NCCCc1ccncc1 | 23.5 µM (active) | –
34 | CC(C)C[C@H](NC(=O)CNC(=O)c1cc(Cl)ccc1Cl)B(O)O | 0.148 µM (active) | –
35 | COc1cc(=C2C=c3ccccc3=N2)[nH]c1=Cc1[nH]c(C)cc1C | 6.62 µM (active) | –
36 | COc1ccc(F)c(F)c1C(=O)c1cnc(NC2CCN(S(C)(=O)=O)CC2)nc1N | 2.35 µM (active) | –
37 | COc1cccc(Nc2c(C(N)=O)cnc3c(C)cc(S(=O)(=O)c4cccc(C(=O)N(C)C)c4)cc23)c1 | – | 92.1% [at 23.2 µM]
38 | COc1cccc(-c2ccc(NC(=O)C3=C(C(=O)O)CCC3)c(F)c2)c1 | – | 95.7%
39 | CC=C1NC(=O)[C@H]2CSSCCC=C[C@H](CC(=O)N[C@H](C(C)C)C(=O)N2)OC(=O)[C@H](C(C)C)NC1=O | 0.0296 µM (active) | –
40 | C=C1C(=CC=C2CCCC3(C)[C@@H]([C@H](C)C=CC=CC(O)(CC)CC)CC[C@@H]23)C[C@@H](O)C[C@@H]1O (stereo not given in full) | 18.7 µM (active) | –
